# Screening data as filed in PubChem BioAssay.
# HSF1 inhib – HSF1 inhibitors in luciferase reporter cells, primary screen, cell-based, NIH3T3, luminescence; NIH3T3-HGL HSE-luciferase, MG132-induced, luminescence 8 h; hits give low values; activity change, negative = inhibition, % at 7.5 µM (by protocol); 0.77% of 300,000 active; AID 2098, 2009;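 active = more than half of replicate wells show activity change below -50%, luminescence cut by over half; inconclusive = some wells, but at most half, below -50%; inactive = no replicate well below -50%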;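 note: luciferase reports HSF-1 transcriptional activity via heat shock element; 0% = median of DMSO wells and -100% = zero luminescence signal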
# Vif imaging – HIV Vif self-association inhibitors, primary screen, imaging, HEK293T, single point | HEK293T cells, Vif self-association by quenched fluorescence, 24 h | inhibition, % at 7.49 µM | 0.35% of 340,000 active | AID 602346, 2012; in the data active = inhibition above about 50%, passing the limit was not always enough; inconclusive = no clear call, values can overlap the other calls; inactive = below about 31%
# esBAF inh – Bmi1 luciferase reporter increase in mESCs, primary screen, esBAF inhibitor project, mouse ES cells, Bmi1 luciferase knock-in, single point; 24 h; 100% = twice the neutral-well signal; reporter increase, % at 12.5 µM; 2% of 350,000 active; AID 602393, 2012; in the data active = activation above about 40%; inconclusive = no clear call, values can overlap the other calls;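 note: 0% = median of the plate's neutral control wells and 100% = double that signal; a rise in the Bmi1 reporter signal indicates esBAF inhibition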
# HSF1 activator – HSF-1 activators, primary screen, NIH3T3-HGL cells, MG132 stress, luminescence, single point. NIH3T3-HGL HSF-1 luciferase reporter, 8 h; 100% = twice DMSO control signal. activation, % at 9 µM. 1.7% of 300,000 active. AID 504408, 2011;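 active = mean replicate activation of at least 50% with a set share of replicates each reaching 50%; inconclusive = only one of those two conditions met; inactive = mean below 50% and too few replicates reaching it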;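 note: 0% = median of the neutral control wells and 100% = twice that signal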
# An asterisk follows results filed as active; ? = inconclusive; . = no result shown. A selection: hits, their analogues and other compounds. The true share with any hit is near 3.4%.
SMILES,HSF1 inhib,Vif imaging,esBAF inh,HSF1 activator
O=C(N/N=C/c1cc(Br)cs1)c1c[nH]c2ccccc12,17.8,3.0,.,48.5
Cc1cccn2cc(COc3cccc([N+](=O)[O-])c3)nc12,15.2,-6.4,.,23.5
COc1ccc(OCc2cc(C(=O)N3CCSCC3)no2)c(Cl)c1,11.6,.,.,33.3
CCOC(=O)C1CCCN(C(=O)CSc2nc(C)cc(C)n2)C1 (stereo unspecified),-31.3,0.4,-2.1,-46.2
C(=N\Nc1nc2ccccc2[nH]1)/c1c[nH]c2ccccc12,243.6,-27.9,.,309.0*
Cc1noc(C)c1NC(=O)Nc1ccc2c(c1)C(=O)N([C@@H](C)CO)C[C@@H](C)[C@@H](CN(C)Cc1ccc(Cl)c(Cl)c1)OCCCC[C@@H](C)O2,.,.,1.3,.
CC1CCCC(C)N1C(=O)c1cc(-c2ccc3c(c2)OCO3)on1 (stereo unspecified),-5.8,0.8,56.4*,-31.0
C/C=C/c1ccc([C@@H]2[C@H](C#N)N(C(=O)c3cccnc3)[C@H]2CO)cc1,.,.,0.1,.
O=C(OCCCN1CCOCC1)c1ccc(O)c(O)c1,-65.0*,4.1,.,-72.5
O=C(CN1c2ccccc2Sc2ccccc21)N/N=C/c1ccc(Cl)cc1,25.3,-1.4,.,61.3*
O=C(O)CN1C(=O)/C(=C/C=C/c2ccccc2)SC1=S,0.9,-0.5,.,-21.2
CN(C)/C=C1/N=C(c2ccccc2)OC1=O,1.0,-3.9,15.5,12.8
O=C(Cc1cccnc1)N[C@@H]1CC[C@H](CCn2cc(Cc3ccccc3)nn2)O[C@H]1CO,.,.,-4.5,.
Cc1ccc(NC(=O)c2cnc3ccccc3n2)cc1C,22.8,-2.8,32.3,62.5*
Cc1ccc(S(=O)(=O)Nc2ccccc2-c2ccccc2NS(=O)(=O)c2ccc(C)cc2)cc1,3.2,-8.6,.,8.5
O=C(NC(=S)N1CCN(c2ccc(Cl)cc2[N+](=O)[O-])CC1)c1cccs1,-65.6*,-3.7,.,-67.8
COc1ccc(C(C#N)=Cc2ccc(OC)c(OC)c2)cc1,.,1.7,68.4*,.
O=C(OCC(=O)N1CCc2ccccc21)c1ccccc1,33.6,-25.9,15.8,67.5*
C=CCc1ccc(OC(=O)NC2CCCCC2)c(OC)c1,1.2,-2.1,51.4*,28.4
COc1ccc(-c2ccc([C@H]3[C@@H](C#N)N(C(=O)c4cccc(F)c4)[C@@H]3CO)cc2)cc1,.,.,50.7*,.
O=C1/C(=C/c2ccc([N+](=O)[O-])cc2)Oc2cc(O)ccc21,61.4,-10.6,18.0,72.6*
c1ccc(N2CCN(c3cnc4ccccc4n3)CC2)cc1,34.3,-9.5,-2.3,74.8*
Cc1ccc(-c2nc3ccc(Br)cn3c2Cc2cccc(F)c2)cc1,.,6.5,51.2*,.
CCCCN(C(=O)/C=C/c1ccco1)c1c(N)n(CCC)c(=O)[nH]c1=O,30.3,17.9,-0.4,76.4*
Oc1ccc(C2C(c3ccccc3)=NN=C(c3ccc(Cl)cc3)N2O)c(O)c1 (stereo unspecified),19.9,.,46.4*,21.0
SMILES,HSF1 inhib,Vif imaging,esBAF inh,HSF1 activator
CCOC(=O)c1cnc(SC)nc1N,0.3,-1.0,2.2,5.3
C[C@H]1CN([C@@H](C)CO)S(=O)(=O)c2ccc(-c3cccc(C#N)c3)cc2O[C@H]1CN(C)Cc1cccc(F)c1,.,.,-1.1,.
c1ccc2c(-n3cccn3)cccc2c1,13.6,-8.2,71.2*,41.2
COCC#Cc1cnc2c(c1)C(=O)N([C@H](C)CO)C[C@H](C)[C@@H](CN(C)C(=O)c1ccc3c(c1)OCO3)O2,.,.,0.5,.
COc1ccc(NC(=O)N2C[C@H]3[C@@H](c4ccccc42)[C@@H](CO)N3C(=O)C2CCCCC2)cc1,.,.,1.4,.
O=c1c2c3c(sc2[nH]c(=S)n1Cc1ccco1)CCC3,75.3,0.2,10.6,93.5*
CC1Cc2nc(SCC(=O)c3ccccc3)n(Cc3ccccc3)c(=O)c2S1 (stereo unspecified),8.9,-8.5,81.3*,28.2
CO[C@@H]1CN(C)C(=O)c2ccc(NS(=O)(=O)CC(F)(F)F)cc2OC[C@@H](C)N(C(=O)c2ccc3c(c2)OCO3)C[C@@H]1C,.,.,-0.9,.
CO[C@@H]1CN(C)C(=O)c2cc(NC(=O)C3CCCC3)ccc2OC[C@H](C)NC[C@H]1C,.,.,-1.6,.
C[C@H]1CN([C@@H](C)CO)C(=O)Cc2cc(NC(=O)c3ccncc3)ccc2O[C@H]1CN(C)C(=O)Nc1ccccc1,.,.,-2.7,.
Cc1cc(C)c2c(N)c(C(=O)Nc3ccccc3F)sc2n1,10.7,-6.7,50.2*,26.0
C[C@H](CO)N1C[C@H](C)[C@@H](CN(C)C(=O)Nc2ccccc2)Oc2ccc(NS(C)(=O)=O)cc2CC1=O,.,.,-4.5,.
COc1cccc(C(=O)Nc2nnc(-c3ccccc3)s2)c1OC,26.1,-4.0,36.0,46.7
CCNC(=O)C[C@@H]1CC[C@@H]2[C@@H](COc3ccc(NC(=O)Nc4cccc(Cl)c4)cc3C(=O)N2C)O1,.,.,5.8,.
CCOC(=O)C1CCCN(C(=O)CSCc2ccccc2)C1 (stereo unspecified),18.1,.,48.1*,10.7
C[C@@H]1CN([C@H](C)CO)S(=O)(=O)c2ccc(C#Cc3cccnc3)cc2O[C@@H]1CN(C)C,.,.,1.5,.
Cc1ccccc1-c1cc2nc(NCCc3ccncc3)n(C)c(=O)c2s1,.,-6.4,11.3,.
O=C(c1ccccc1F)N1C[C@@H]2[C@H](c3ccccc31)[C@H](CO)N2CC1CCCCC1,.,.,-5.6,.
CCOC(=O)c1cccc(NC(=O)c2cccs2)c1,-0.1,-3.3,14.7,5.1
CC(=O)N(Cc1ccco1)c1nc(C(=O)Nc2ccc(Cl)cc2)c(C)s1,15.4,-3.0,.,53.0*
COc1cc2ccccc2cc1C(=O)NC1CCC(C)CC1 (stereo unspecified),.,-2.0,56.7*,.
CCCNC(=O)C[C@@H]1CC[C@H]2[C@@H](COC[C@@H](O)CN2C(=O)Nc2c(C)noc2C)O1,.,.,-2.3,.
COc1ccccc1CNC(=O)c1csc(Cc2ccc(Cl)cc2)n1,61.9,-2.5,3.5,99.8*
Cc1cc2oc(=O)cc(CN(C)Cc3ccccc3)c2cc1C,.,.,48.4*,.
N#Cc1ccc(CSc2nnc(-c3cccs3)n2-c2ccccc2)cc1,15.9,55.1*,3.3,21.1
SMILES,HSF1 inhib,Vif imaging,esBAF inh,HSF1 activator
COCC(=O)N(C)C[C@H]1Oc2ncc(C#Cc3ccc(F)cc3)cc2C(=O)N([C@H](C)CO)C[C@H]1C,.,.,2.2,.
COc1ccc(NC(=O)Nc2ccc3c(c2)C(=O)N([C@@H](C)CO)C[C@H](C)[C@@H](CN(C)C(=O)CCC(F)(F)F)OCCCC[C@@H](C)O3)cc1,.,.,12.4,.
COc1ncccc1-c1nnn(-c2ccc(F)cc2)n1,21.2,3.3,53.8*,39.6
S=c1[nH]ccn1-c1ccccc1Cl,3.7,1.3,.,-4.3
C[N+](C)(C)CC(O)CC(=O)O (stereo unspecified),0.3,116.1*,11.6,-2.2
COC(=O)C1=C(CN2CCCc3ccccc32)NC(=O)NC1c1ccc(F)cc1 (stereo unspecified),-70.7*,-6.2,-77.5,-73.5
CCCNC(=O)C[C@@H]1CC[C@H]2[C@@H](COC[C@@H](O)CN2C(=O)C2CCOCC2)O1,.,.,2.6,.
CCn1c(C)cc(/C=C2/NC(=O)N(c3ccccc3)C2=O)c1C,-52.1*,0.5,.,-55.1
O=C(Cn1c(=O)c(=O)n(Cc2ccccc2)c2ccc(Cl)cc21)Nc1cc(F)ccc1F,21.3,.,.,23.0
O=C(CSC(=S)N1CCSCC1)c1ccccc1,40.0,-1.6,.,60.2*
